Bioassay records from PubChem.
The full list was thinned out, with hits kept by preference.
Mtb RmlCD inh = M. tuberculosis RmlC/RmlD inhibition; inhibition, % at 3.6 µM; P9WH09+P9WH11; RmlC+RmlD coupled enzyme assay, percent inhibition; primary screen in compound mixtures; actives 0.03% (n = 160,000); in the data active = inhibition mostly above about 34%, no sharp cut-off
Target sequence (P9WH09 whole entry, looked up): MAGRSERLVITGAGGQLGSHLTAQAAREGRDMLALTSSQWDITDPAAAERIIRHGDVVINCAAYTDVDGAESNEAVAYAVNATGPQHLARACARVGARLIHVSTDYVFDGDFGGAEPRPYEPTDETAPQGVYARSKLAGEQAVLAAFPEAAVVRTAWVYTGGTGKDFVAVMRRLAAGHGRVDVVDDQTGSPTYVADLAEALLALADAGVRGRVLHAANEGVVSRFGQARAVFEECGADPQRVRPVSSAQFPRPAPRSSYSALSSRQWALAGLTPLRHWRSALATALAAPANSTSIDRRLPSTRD
Target sequence (P9WH11 whole entry, looked up): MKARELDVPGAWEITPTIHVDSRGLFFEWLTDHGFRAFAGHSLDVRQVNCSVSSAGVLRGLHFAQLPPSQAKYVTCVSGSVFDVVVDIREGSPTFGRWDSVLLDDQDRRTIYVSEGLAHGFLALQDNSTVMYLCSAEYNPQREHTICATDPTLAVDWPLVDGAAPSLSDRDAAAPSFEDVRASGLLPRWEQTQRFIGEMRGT
YopH inh = inhibitors of Yersinia enterocolitica YopH tyrosine phosphatase; AID 898; actives 0.16% (n = 140,000); inhibition, % (test concentration not listed); fluorescence Ex485/Em525; in the data active = inhibition above about 50%
Hits are given with their value; - = inactive; . = not tested or not shown.

SMILES	Mtb RmlCD inh	YopH inh
CC(=O)c1ccc(NC2=C(N3CCOCC3)C(=O)c3ccccc3C2=O)cc1	-	99
CCC(C)(C)c1ccc(OCCCC[n+]2cccc(C)c2)c(C(C)(C)CC)c1	-	.
CN(Cc1ccccc1)C(=O)COc1ccc(Br)cc1Cl	-	.
Cc1ccc2c(c1)CCCN2N=O	-	-
Cc1ccc(NC2=C(Cl)C(=O)c3ccccc3C2=O)cc1	-	-
CCOC(=O)/C(N=Nc1ccc(F)cc1)=C(/O)c1ccc([N+](=O)[O-])cc1	-	62
Cc1ccc(C2=Nc3ccccc3N(C(=O)c3ccccc3)C(C)C2)cc1 (stereo unspecified)	-	-
CC(NC(=O)C1(c2cccs2)CCOCC1)c1ccccc1 (stereo unspecified)	-	-
Cc1ccc(NC2=C(N3CCOCC3)C(=O)c3ccccc3C2=O)cc1	-	89
COc1ccccc1C1c2c(C)nn(-c3ccccc3)c2NC(=O)C1NC(=O)c1ccccc1 (stereo unspecified)	-	-
O=C1CS/C(=N/N=C/c2cccs2)N1Cc1ccc(F)cc1	-	.
COc1ccc(C(=O)c2no[n+]([O-])c2C(=O)c2ccc(OC)cc2)cc1	-	-
COC(=O)c1nc(-c2ccc3c(n2)C(=O)C(N)=C(OC)C3=O)c(N)c(-c2ccc(OC)c(OC)c2O)c1C	-	.
CCCc1[nH]nc2c1C(c1ccccc1OCC)C(C#N)=C(N)O2 (stereo unspecified)	-	-
CCOC(=O)C(NC(=O)Nc1ccccc1)(OCC)C(F)(F)F (stereo unspecified)	.	53
Cc1cc(C)cc(N=Cc2ccc([N+](=O)[O-])s2)c1	-	86
COc1ccc(NC2=C(NCCO)C(=O)c3ccccc3C2=O)cc1	-	78
CCCN1CCCc2cc(CN)ccc21	-	84
NS(=O)(=O)c1ccc(CCNC(=O)COC(=O)CC(c2ccccc2)c2ccccc2)cc1	-	.
CN(C)c1nc(Nc2ccc(Cl)cc2)nc(OCC#N)n1	.	-
N#Cc1nc(-c2cccs2)oc1NCCCN1CCOCC1	-	51
CCOC(=O)Oc1ccc2oc(=O)cc(C)c2c1	-	67
CCOC(=O)c1[nH]c2ccccc2c1NC(=O)Nc1ccc(OC)cc1	-	-
CN(C(=O)COc1ccc(C(C)(C)C)cc1)C1CCS(=O)(=O)C1 (stereo unspecified)	-	54
O=C(/C=C/c1ccc([N+](=O)[O-])cc1)OCC(=O)N1c2ccccc2Sc2ccccc21	-	53
SMILES	Mtb RmlCD inh	YopH inh
Cc1cc(=O)oc2ccc(OC(=O)CC(C)C)cc12	-	.
O=C(NC(Cc1c[nH]c2ccccc12)c1nnc2n1CCCCC2)c1cccs1 (stereo unspecified)	.	55
Cc1ccc(C(=O)O)cc1N=Cc1cc(Br)cc(Br)c1O	45	-
O=c1cc2oc3cc(O)c(O)cc3c(-c3ccccc3O)c-2cc1O	-	.
CCN(CC)CCNC(=O)Cc1c(C(=O)O)n(C)c2ccccc12	.	-
CCCc1[nH]n(-c2ccc([N+](=O)[O-])cc2)c(=O)c1C=NCCCn1ccnc1	-	.
CCCCC1=CC2=CC(=O)C(C)(OC(=O)CC)C(=O)C2=CN1Cc1ccc2c(c1)OCO2 (stereo unspecified)	-	.
O=S(=O)(c1ccc2ccccc2c1)N1CCC(c2nc(-c3ccncc3)no2)CC1	.	50
CC1(C)COC(/C=C/c2ccc([N+](=O)[O-])cc2)=N1	-	52
COc1ccc(N2CSC3=C(C#N)C(c4cc(OC)c(OC)cc4OC)CC(=O)N3C2)c(OC)c1 (stereo unspecified)	.	-
Cc1ccc(-c2cn3nc(C)c(C)nc3n2)cc1	.	-
CC(=O)Nc1cccc(OCCCNC(=O)c2ccc(C(C)(C)C)cc2)c1	-	.
COC(=O)c1ccc(NC(=O)C2C3CCC(C3)C2C(=O)O)cc1 (stereo unspecified)	.	-
CC(=O)Nc1ccc(NC2=C(Cl)C(=O)c3ccccc3C2=O)cc1	-	.
COc1ccccc1-c1c(C)nn2c(N3CCCCCC3)cc(C)nc12	-	81
CC(=O)N(C)C1=C(N2CCOCC2)C(=O)c2ccccc2C1=O	.	-
COc1ccc(-c2nc3ccccc3c(=O)n2NC(=S)N(C)C)cc1	-	-
O=C(COC(=O)C(Cc1ccccc1)NC(=O)c1ccc(Cl)cc1)c1ccc(Cl)cc1 (stereo unspecified)	-	-
COc1ccc(-c2nc(C#N)c(NCCCN3CCOCC3)o2)cc1	-	-
COc1cc(/C=C/C(=O)OCC(=O)NC(=O)NC(C)C)cc(S(=O)(=O)N2CCc3ccccc32)c1OC	-	.
O=C1C(=O)N(Cc2ccccc2)C(=O)N1CCN1C(=O)c2ccccc2C1=O	-	.
COc1ccc(Oc2cc(C(F)(F)F)cnc2C(N)=O)cc1	.	-
O=C1C(=O)c2c(C(=O)c3ccccc3)coc2-c2ccccc21	-	75
O=C(CN1CCN(Cc2ccccc2)CC1)N/N=C/c1cccnc1	-	.
Fc1ccc(-c2nc3ccccc3[nH]2)cc1	-	.
SMILES	Mtb RmlCD inh	YopH inh
O=C(O)c1ccc(-c2nc3ccccc3[nH]2)cc1	95	-
[O-]/[N+](=C\c1cccc(Br)c1)c1ccccc1	-	.
CCN(CC)CCCNC(=O)Cc1c(C(=O)O)n(C)c2ccccc12	-	52
O=C(O)c1ccc(NC2=C(N3CCOCC3)C(=O)c3ccccc3C2=O)cc1	-	76
Cc1cc(=O)oc2cc(NS(=O)(=O)c3ccccc3)ccc12	43	.
O=C(c1cccs1)c1no[n+]([O-])c1C(=O)c1cccs1	.	87
C/C(CCc1ccco1)=N/NC(=O)CCC(=O)Nc1ccc(Br)cc1	-	-
COCCN(CCOC)C(=O)c1ccc(SCc2ccc(C)cc2)c([N+](=O)[O-])c1	-	.
CCOC(=O)C1=C(O)/C(=C\c2ccc(CNC(=O)C(=O)Nc3ccc(C)c(C)c3)o2)N=C1C	-	-
CCc1ccc(-c2cn3nc(-c4ccccc4)cnc3n2)cc1	70	.
CCCc1nnc(NC(=O)c2ccc(N3C(=O)C4C5C=CC(C5)C4C3=O)cc2)s1 (stereo unspecified)	.	-
O=C(Nc1nnc(C(F)(F)F)s1)c1ccc(N2C(=O)C3C4C=CC(C4)C3C2=O)cc1 (stereo unspecified)	.	98
O=S(=O)(NCCOCC(F)(F)F)c1ccc2oc3ccccc3c2c1	-	-
CC1=C(C)C(=O)C(CCCCC#CCCCC#CCO)=C(C)C1=O	.	65
CCC(C)(C)n1nnnc1C(c1ccc(C)cc1)N(Cc1ccco1)Cc1cccs1 (stereo unspecified)	-	-
CCOC(=O)C(NC(=O)NCc1ccc(F)cc1)(OCC)C(F)(F)F (stereo unspecified)	-	-
Cc1cc(C)c(NC(=O)CO/N=C2\CCCc3nonc32)c(C)c1	-	-
CCCCN(C)CCNC(=O)C(NC(=O)C1CCC(C)CC1)C(C)C (stereo unspecified)	-	.
[O-]/[N+](=C\c1ccc(F)cc1)c1ccccc1	.	59
Cc1c(C(=O)N2CCCCC2)sc(NC(=O)C23CC4CC(CC(C4)C2)C3)c1C#N	.	-
CC(C)(C)C(=O)[C@@H]1[C@@H]2C(=O)N(Cc3ccccc3)C(=O)[C@@H]2[C@H]2c3ccccc3C=CN12	-	-
CCOc1ccc(NC(=O)Nc2ccc3nsnc3c2)cc1	-	.
CCC(=O)Nc1ccc2c(c1)nc(CN1CCN(C(C)=O)CC1)n2C	-	-
CCOP(=O)(OCC)C(NC(=O)/C=C/c1ccc(OC)cc1)c1ccccc1 (stereo unspecified)	-	.
CN(C)S(=O)(=O)c1ccc(S(=O)(=O)Nc2ccc3c(c2)oc2ccccc23)cc1	-	-
Cc1oc2c(c1C(=O)c1ccccc1)C(=O)C(=O)c1ccccc1-2	.	89
S=c1[nH]nc(-c2ccc(Cl)cc2)n1/N=C/C=C/c1ccco1	-	.
Cc1ccc(-c2cc(=O)[nH]c3ccccc23)cc1	.	-
O=C(CSc1ncn[nH]1)c1ccc2c(c1)OCO2	-	57
